Source: PubChem BioAssay (NCI)
“And” between values parts separate entries of the source, which are not always exact repeats. Identical values can stand only once. Compounds without any hit were thinned out: in the full panel of roughly 83,000, 20% have a hit.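 A percent growth of 40 corresponds to 60% growth inhibition; 0 means no net growth; -100 means all cells died. Active threshold: below 10.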 The source made the active and inactive calls.

Legend:
Test in all cases: NCI-60 one-dose screen, 48 h (100 = growth as untreated, 0 = no growth, -100 = all killed)
Settings in all cases: 10 µM unless noted
NCI-H23 lung = system: NCI-H23 lung
NCI-H226 lung = system: NCI-H226 lung
NCI-H322M lung = system: NCI-H322M lung
HOP-62 NSCLC = system: HOP-62 NSCLC
NCI-H460 lung = system: NCI-H460 lung
HOP-92 NSCLC = system: HOP-92 NSCLC
NCI-H522 lung = system: NCI-H522 lung
A549/ATCC NSCLC = system: A549/ATCC NSCLC
786-0 renal = system: 786-0 renal
COLO 205 colon = system: COLO 205 colon
DU-145 prostate = system: DU-145 prostate
K-562 leukemia = system: K-562 leukemia
MALME-3M melanoma = system: MALME-3M melanoma
MDA-MB-231 breast = system: MDA-MB-231 breast
RXF 393 renal = system: RXF 393 renal
SF-268 CNS = system: SF-268 CNS
SF-295 CNS = system: SF-295 CNS
SF-539 CNS = system: SF-539 CNS
UACC-257 melanoma = system: UACC-257 melanoma
M14 melanoma = system: M14 melanoma

Compound	growth (NCI-H23 lung)	growth (NCI-H226 lung)	growth (NCI-H322M lung)	growth (HOP-62 NSCLC)	growth (NCI-H460 lung)	growth (HOP-92 NSCLC)	growth (NCI-H522 lung)	growth (A549/ATCC NSCLC)	growth (786-0 renal)	growth (COLO 205 colon)	growth (DU-145 prostate)	growth (K-562 leukemia)	growth (MALME-3M melanoma)	growth (MDA-MB-231 breast)	growth (RXF 393 renal)	growth (SF-268 CNS)	growth (SF-295 CNS)	growth (SF-539 CNS)	growth (UACC-257 melanoma)	growth (M14 melanoma)
COc1ccc2c(c1)CCNC21C(=O)Nc2c(Br)cc(Br)cc21 (stereo not given)	98.4% (inactive)	101% (inactive)	90.3% (inactive)	86.1% (inactive)	101% (inactive)	93.2% (inactive)	91.6% (inactive)	99.2% (inactive)	94.8% (inactive)	112% (inactive)	110% (inactive)	98.8% (inactive)	88.3% (inactive)	74.7% (inactive)	133% (inactive)	100% (inactive)	103% (inactive)	94% (inactive)	100% (inactive)	97.7% (inactive)
CC/C(=C(/c1ccc(Cl)cc1)c1ccc(OCCN2CCOCC2)cc1)c1ccccc1	87.5% (inactive)	108% (inactive)	104% (inactive)	106% (inactive)	96.1% (inactive)	98.4% (inactive)	88.6% (inactive)	89.9% (inactive)	103% (inactive)	99.8% (inactive)	98.4% (inactive)	63.7% (inactive)	104% (inactive)	95.5% (inactive)	107% (inactive)	90.5% (inactive)	97.1% (inactive)	104% (inactive)	98.8% (inactive)	99.5% (inactive)
C=C1CC[C@@H]2[C@](C)(COC(C)=O)[C@H](OC(C)=O)CC[C@@]2(C)[C@@H]1CC(Nc1ccc(S(=O)(=O)Nc2nccs2)cc1)C1=CCOC1=O (stereo not given in full)	38.1% (inactive)	-14% (active)	59.9% (inactive)	120% (inactive)	29.5% (inactive)	54% (inactive)	-61.9% (active)	43.7% (inactive)	6.27% (active)	-24.6% (active)	22.3% (inactive)	3.4% (active)	0.4% (active)	5.69% (active)	-50.6% (active)	21.3% (inactive)	73% (inactive)	-67.1% (active)	22.4% (inactive)	8.12% (active)
Nc1ncc(-c2ccc3ncnc(N4CCc5ccc(Cl)cc54)c3c2)cc1C(F)(F)F	35.4% (inactive)	20.5% (inactive)	7.25% (active)	17.3% (inactive)	18.1% (inactive)	-7.6% (active)	14.1% (inactive)	13.5% (inactive)	8.59% (active)	7.3% (active)	17.6% (inactive)	30.5% (inactive)	-0.57% (active)	21.8% (inactive)	-38.8% (active)	22.4% (inactive)	19.3% (inactive)	2.93% (active)	29.3% (inactive)	26.7% (inactive)
Nc1ccc(-c2ccc(N)c(Br)c2)cc1Br	53.9% (inactive)	56.9% (inactive)	77.3% (inactive)	55.4% (inactive)	44.3% (inactive)	41.8% (inactive)	57% (inactive)	42.2% (inactive)	52.9% (inactive)	82.6% (inactive)	68.1% (inactive)	22.4% (inactive)	55.4% (inactive)	51.8% (inactive)	57.5% (inactive)	44.3% (inactive)	62.8% (inactive)	29.5% (inactive)	78.1% (inactive)	26.9% (inactive)
N#C/C(=C\c1ccccc1Cl)c1cc2ccccc2[nH]1	82.8% (inactive)	75.2% (inactive)	89.5% (inactive)	65.3% (inactive)	90.5% (inactive)	37.3% (inactive)	82.5% (inactive)	90.5% (inactive)	99.6% (inactive)	105% (inactive)	100% (inactive)	70.5% (inactive)	92.8% (inactive)	68.7% (inactive)	102% (inactive)	96.3% (inactive)	93.9% (inactive)	89.4% (inactive)	94.2% (inactive)	91.8% (inactive)
O=C1/C(=C/c2ccc(-c3cccc(C(F)(F)F)c3)o2)SC(=S)N1CCc1ccc(O)cc1	85% (inactive)	101% (inactive)	90.3% (inactive)	88.9% (inactive)	72.4% (inactive)	63.5% (inactive)	4% (active)	75% (inactive)	17.9% (inactive)	-3.13% (active)	12.8% (inactive)	20.6% (inactive)	71.6% (inactive)	90.5% (inactive)	82.2% (inactive)	56.8% (inactive)	96.6% (inactive)	76.2% (inactive)	95% (inactive)	57.5% (inactive)
COc1cc(/C=C/C(=O)c2ccc(NC(=O)CSc3nnc(-c4cc(-c5ccccc5)nc5ccccc45)n3-c3ccccc3)cc2)cc(OC)c1OC	86.8% (inactive)	85.4% (inactive)	91.7% (inactive)	93.7% (inactive)	90.4% (inactive)	88.6% (inactive)	70.7% (inactive)	85.8% (inactive)	94.7% (inactive)	86.4% (inactive)	83.7% (inactive)	49.7% (inactive)	94.6% (inactive)	64.2% (inactive)	94.1% (inactive)	90.8% (inactive)	96.6% (inactive)	88.3% (inactive)	109% (inactive)	94.5% (inactive)
NC(N)=NC(N)=NCCCc1ccco1	105% (inactive)	111% (inactive)	105% (inactive)	101% (inactive)	108% (inactive)	95.4% (inactive)	93.6% (inactive)	102% (inactive)	112% (inactive)	111% (inactive)	115% (inactive)	96.8% (inactive)	96.4% (inactive)	107% (inactive)	114% (inactive)	94.1% (inactive)	93.9% (inactive)	103% (inactive)	99.8% (inactive)	111% (inactive)
O=C1/C(=C/c2ccccc2[N+](=O)[O-])Cc2ccccc21	22.6% (inactive) and 59.2% (inactive)	19.4% (inactive)	65.2% (inactive) and 71.3% (inactive)	57.6% (inactive) and 32.8% (inactive)	7.04% (active) and 23.6% (inactive)	51.9% (inactive) and 77.4% (inactive)	-88.7% (active) and -87.5% (active)	41.4% (inactive) and -6.77% (active)	45% (inactive) and 26.5% (inactive)	-74.9% (active) and 18.5% (inactive)	32.7% (inactive) and 41.5% (inactive)	10.5% (inactive) and 6.16% (active)	23.7% (inactive) and 60.2% (inactive)	-9.95% (active) and 31.3% (inactive)	-4.67% (active) and -0.599% (active)	66% (inactive) and 42.8% (inactive)	23% (inactive) and 28.3% (inactive)	24.2% (inactive) and 34.3% (inactive)	64.4% (inactive) and 71.8% (inactive)	42.7% (inactive) and 57.8% (inactive)
